Compound activity as filed in PubChem.
The list is not random: actives were taken first. Their share in the collection is about 21%.
CYP2C19 inhib – human CYP2C19 inhibition; P33261; 21% of 96,000 active; CYP2C19 Supersomes, luciferin-H EGE luminescence, 30 min; AID 778; inhibition, % at 5 µM;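 active = CYP2C19 inhibition above a set limit at 5 µM in the primary screen, cut at about 50% in these data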;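 note: plate controls were negative control wells for no effect and 2.5 mM tranylcypromine positive control for full effect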
Target sequence (P33261 whole entry, looked up): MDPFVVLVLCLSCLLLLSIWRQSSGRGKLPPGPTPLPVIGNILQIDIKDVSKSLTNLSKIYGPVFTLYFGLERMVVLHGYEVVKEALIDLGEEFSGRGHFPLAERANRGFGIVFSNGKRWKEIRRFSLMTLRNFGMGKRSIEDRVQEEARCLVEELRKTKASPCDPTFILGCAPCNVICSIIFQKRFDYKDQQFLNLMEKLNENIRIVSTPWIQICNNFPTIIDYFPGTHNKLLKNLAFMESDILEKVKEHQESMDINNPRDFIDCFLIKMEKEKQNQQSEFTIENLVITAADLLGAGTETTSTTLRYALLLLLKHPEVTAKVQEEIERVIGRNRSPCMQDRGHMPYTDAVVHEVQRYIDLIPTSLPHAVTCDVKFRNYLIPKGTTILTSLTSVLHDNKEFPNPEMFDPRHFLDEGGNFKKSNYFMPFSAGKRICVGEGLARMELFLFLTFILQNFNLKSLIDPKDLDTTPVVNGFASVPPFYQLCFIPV
CYP2C9 act – CYP2C9 (human) activation. 1.4% of 96,000 active. recombinant CYP2C9, luciferin-H conversion, luminescence; active compounds read high; factor 1 = untreated enzyme, 0 = blocked. P11712. AID 1024. activation factor at 5 µM;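 active = activation factor of 2 or more for CYP2C9 at a 5 µM dose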;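 note: 0 = sulfaphenazole-blocked wells and 1 = vehicle-only wells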
CYP2C19 activ – cytochrome P450 2C19 (human) activation; P33261; recombinant CYP2C19, luciferin-H EGE luminescence; active compounds read high; 0 = fully inhibited enzyme, 1 = untreated enzyme; activation factor at 5 µM; 96,000 tested, under 10 active;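 active = activation factor of at least 2 at 5 µM in the primary screen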;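 note: 0 = wells with 2.5 mM tranylcypromine and 1 = vehicle-only wells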
MRP-1 activ – activators of MRP-1 | H69AR cells + doxorubicin, viability rescue, CellTiter-Glo | viability increase, % at 10 µM | 0.61% of 140,000 active | AID 799;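 active = viability gain under doxorubicin at or above a set limit, the compound median plus 3 SD, cut at about 4.7% in these data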;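 note: MRP-1 overexpressing cells given doxorubicin 25 µM after compound pretreatment; 18-22 h compound pretreatment then 72 h with doxorubicin before readout; 0% = doxorubicin-only wells and 100% = vehicle-treated cells without doxorubicin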
CYP2C9 inhib – blocks human cytochrome P450 2C9; P11712; CYP2C9 Supersomes, luciferin-H conversion, luminescence; inhibition, % at 5 µM; 20% of 96,000 active;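 active = blocking of liver enzyme CYP2C9 beyond about 50% at 5 µM, limit read from the data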
MRP reversal – reverses drug resistance mediated by MRP | H69AR cells + 2 uM doxorubicin, CellTiter-Glo, 72 h | differential viability (reversal), % at 10 µM | 0.04% of 85,000 active | AID 602;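 active = viability drop by adding the cancer drug above about 55%, with treated viability meeting a 40% cutoff, limit read from the data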;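 note: viability without doxorubicin minus viability with 2 µM doxorubicin for each compound; larger differential means the compound sensitizes cells more to doxorubicin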
An asterisk follows results filed as active; / = not tested or not shown.

SMILES	CYP2C19 inhib	CYP2C9 act	CYP2C19 activ	MRP-1 activ	CYP2C9 inhib	MRP reversal
Clc1ccc(/C=C/c2nc3ccccc3[nH]2)c(Cl)c1	31.7	0.9	0.7	-5.4	14.4	/
N#Cc1nc(Cc2cccc3ccccc23)oc1NCCN1CCCCC1	-4.1	1	1	-4.2	-4.6	/
CC(C)C(=O)Nc1cccc(C(=O)NCc2ccc3c(c2)OCO3)c1	/	/	/	-2.4	/	9.6
O=C(CNS(=O)(=O)c1ccc(Br)s1)NCC1COc2ccccc2O1 (centres undefined)	22.5	0.4	0.8	-0.4	64.0*	1.8
COc1ccc(OC)c(C(=O)CSc2nnc(Cc3cccs3)n2C)c1	89.3*	0.6	0.1	-3.6	35.7	3.1
Cc1cc(C)c(N=Cc2c(O)n(-c3nccs3)c(=O)c3ccccc23)c(C)c1	/	/	/	7.5*	/	/
CC1CCCC(=C\c2ccccc2)/C1=N/O (centres undefined)	/	/	/	0.1	/	/
Cc1cccc(-n2cc(-c3ccccc3)c3c(=O)[nH]cnc32)c1	/	/	/	-2.2	/	/
COc1ccc(-c2cc(C(F)(F)F)n3nc(C(=O)N4CCCC4)cc3n2)cc1	11.9	1.1	0.9	-1.1	-13.3	-38.2
CCCS(=O)(=O)N1CCC(C(=O)NCCCOCC)CC1	0.9	0.9	1	-4.1	8.3	-6.3
O=C(Cn1nc(-c2ccccc2)ccc1=O)NCc1ccc2c(c1)OCO2	23.1	0.7	0.8	1.1	33.1	0.6
COc1ccc(OC)c(S(=O)(=O)N(C)CC(=O)N2CCN(c3ccccc3F)CC2)c1	75.7*	0.3	0.2	-1.8	68.3*	9.7
CCCC(=O)Nc1nn(CCC)c2nc3ccccc3cc12	23.9	0.5	0.8	-0.6	49.3	2.4
CCOc1ccc(N(CC)C(=O)COc2cc(=O)n(C)c3ccccc23)cc1	22.6	0.3	0.8	-1.4	69.9*	1.8
CNC(=O)NC(=O)C(C)OC(=O)CCCSc1nc2ccccc2s1 (centres undefined)	/	/	/	-3.6	/	/
O=C(c1ccc(CS(=O)(=O)c2ccc(Br)cc2)o1)N1CCN(C2CCCCC2)CC1	-4.3	0.2	1	-2.5	77.7*	74.0*
Cc1ccc(-c2nc(N/N=C/c3ccncc3)c3ccccc3n2)cc1	97.9*	0.1	0	-1.4	94.2*	-23.9
Cc1nnc(SCC(=O)N2CC(=O)Nc3ccccc32)n1C	4.5	1	1	0.2	0.8	9.2
Clc1ccc(/C=N/Nc2nc(Cl)nc3ccccc23)cc1	13.2	0.8	0.9	-2.7	21.0	/
O=C(CSc1nnc(-c2ccco2)o1)NC1CCCCC1	55.3*	0.9	0.4	-0.6	10.1	2.0
Cc1ccc(Cl)cc1NC(=O)Cn1cccc1	20.2	0.9	0.8	-4.2	6.2	-8.6
CN(C)c1ccnc(-n2cccc2/C=N/OCc2cccc(F)c2)c1C#N	96.6*	0.5	0	0.9	46.0	17.5
Cc1cc(C)c(S(=O)(=O)c2ccccc2)c(OC(=O)c2c(Cl)cc(Cl)cc2Cl)n1	53.0*	0.6	0.5	-1.5	44.5	-22.6
CCC(=O)Nc1ccc(C(=O)NNC(=O)COc2cccc(C)c2)cc1	/	/	/	-0.4	/	/
Cc1nnc(SC(C)C(=O)Nc2ccc(Cl)cn2)n1Cc1ccccc1 (centres undefined)	47.5	0.9	0.5	-2.2	8.6	14.0
SMILES	CYP2C19 inhib	CYP2C9 act	CYP2C19 activ	MRP-1 activ	CYP2C9 inhib	MRP reversal
CCOC(=O)N1CCN(c2nc(C)cc(C(F)(F)F)n2)CC1	65.5*	0.6	0.3	0.6	41.4	8.3
N#C/C(=C/c1ccc(Sc2nc3ccccc3[nH]2)o1)c1cccc(F)c1	92.2*	0	0.1	-4.2	95.1*	6.5
COc1ccc(C(=O)N(C)Cc2ccccc2)cc1Br	/	/	/	2.2	/	/
Cc1ccc2c(c1)C(=O)c1ccccc1CS2=O (centres undefined)	/	/	/	-0.3	/	/
O=C(COC(=O)CCCNC(=O)c1ccc(Cl)cc1)NCc1ccccc1Cl	55.6*	0.3	0.4	0.8	70.0*	/
COc1ccc(/C=N/n2cncn2)cc1COc1ccc(NC(C)=O)cc1	61.1*	0.3	0.4	-1.8	68.9*	-13.9
CC1=N/C(=C\c2ccc([N+](=O)[O-])cc2)C(=O)N1c1ccc(Br)c(C)c1	18.1	0.7	0.8	-3.1	30.4	/
Cc1nn(C(C)C(=O)NCCCc2ccccc2)c(=O)c2cc3occc3n12 (centres undefined)	71.4*	0.3	0.3	-0.6	68.4*	13.0
CCN(CC)S(=O)(=O)c1cc(NC(=O)Cn2cnc3ccccc3c2=O)ccc1C	42.2	0.5	0.6	-1.9	53.0*	/
O=C(CSc1nc(-c2ccccc2)cc(C(F)(F)F)n1)N1CCOCC1	3.2	0.9	1	-1.9	7.6	-5.0
CC(C)(C)C(=O)/C(=C\c1ccc([N+](=O)[O-])cc1)n1cncn1	/	/	/	-8.3	/	11.2
O=C(NC1CCCc2ccccc21)C1CCN(S(=O)(=O)N2CCCCCC2)CC1 (centres undefined)	-0.8	1.2	1	-1.4	-15.1	13.0
C=C(C)C1CC=C(C)/C(=N/NC(=O)c2cccc([N+](=O)[O-])c2)C1 (centres undefined)	/	/	/	-1.0	/	/
CCc1nc(N2CCOCC2)c(C#N)c2c1CCCC2	77.8*	1.5	0.2	0.5	-45.3	-5.7
CCNC(=O)CN(Cc1ccccc1)S(=O)(=O)c1ccccc1	41.9	0.6	0.6	-0.6	38.5	5.0
c1ccc(-c2noc(CSc3nnnn3-c3ccccc3)n2)cc1	63.3*	0.5	0.4	1.7	53.6*	3.9
CC(C)(C)Nc1nc(Cl)nc(NC(C)(C)C)n1	/	/	/	-1.7	/	/
CC(=O)Oc1ccc(CCC(C)OC(C)=O)cc1 (centres undefined)	10.2	1	0.9	-0.9	3.9	19.8
CCOc1cccc(OCCCNCCCOC)c1	-7.7	1	1.1	-0.1	-2.4	21.8
COc1ccc(CCN2CC(C#N)=C3c4cc(OC)c(OC)cc4CCN3C2)cc1OC	64.6*	0.2	0.4	-3.5	75.5*	14.3
COc1ccc(Cl)cc1NC(=O)NC(C)c1ccncc1 (centres undefined)	97.1*	0.1	0	-4.2	91.9*	-4.8
Cn1c(SCC(=O)C(C)(C)C)nnc1-c1ccncc1	86.7*	0.4	0.1	-1.4	63.0*	8.2
CC(C)Cn1[nH]c2c3c(ccc2c1=O)C(=O)c1ccccc1C3=O	61.0*	0.2	0.4	-4.9	80.0*	/
O=C(N1CCCCCC1)N1CCN(S(=O)(=O)c2ccccc2)CC1	7.5	0.9	0.9	-2.8	8.0	19.7
O=C(CO/N=C/c1ccccc1O)N1CCc2ccccc21	/	/	/	-2.1	/	/
